The values below come from PubChem BioAssay (NCATS).

Where “and” joins values, the source holds several entries; their conditions need not be identical. Equal values may be shown once. Inconclusive results are not listed. Calls of active or inactive are those of the source. Unless noted, the call rests on the fitted dose curve; in most records, active means well fitted curve in the direction sought with a large enough effect; inconclusive means small, poorly fitted or top-dose-only effect, or another doubt; inactive means no such curve, though single readings can be large; an effect the other way counts as inactive or inconclusive.

Experiment [1] has as its target Cytochrome P450 1A2 (Homo sapiens) (UniProt P05177). In words: p450-cyp1a2 (AID 410; calls by dose curve; further: potency means the concentration at half of the fitted maximal effect). The method, boiled down:
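Read-out is luminescence from luciferin produced by CYP1A2 demethylation of Luciferin-ME (100uM, at Km). Detection reagent stopped the 60 min NADPH-dependent reaction; signals were normalized to 57 uM furafylline.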

The target of experiment [2] is Glucocorticoid receptor (Homo sapiens) (UniProt P04150). In words: GR-GFP Redistribution (AID 450;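 active means compounds whose dose series gives a full or clear partial fitted curve of increased nuclear translocation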; further: potency means the concentration at half of the fitted maximal effect). Conditions: U2OS GR-GFP nuclear translocation, laser cytometry, 2 h.
Chain of Glucocorticoid receptor (Homo sapiens) (P04150 whole entry, looked up, the tested form may be a part): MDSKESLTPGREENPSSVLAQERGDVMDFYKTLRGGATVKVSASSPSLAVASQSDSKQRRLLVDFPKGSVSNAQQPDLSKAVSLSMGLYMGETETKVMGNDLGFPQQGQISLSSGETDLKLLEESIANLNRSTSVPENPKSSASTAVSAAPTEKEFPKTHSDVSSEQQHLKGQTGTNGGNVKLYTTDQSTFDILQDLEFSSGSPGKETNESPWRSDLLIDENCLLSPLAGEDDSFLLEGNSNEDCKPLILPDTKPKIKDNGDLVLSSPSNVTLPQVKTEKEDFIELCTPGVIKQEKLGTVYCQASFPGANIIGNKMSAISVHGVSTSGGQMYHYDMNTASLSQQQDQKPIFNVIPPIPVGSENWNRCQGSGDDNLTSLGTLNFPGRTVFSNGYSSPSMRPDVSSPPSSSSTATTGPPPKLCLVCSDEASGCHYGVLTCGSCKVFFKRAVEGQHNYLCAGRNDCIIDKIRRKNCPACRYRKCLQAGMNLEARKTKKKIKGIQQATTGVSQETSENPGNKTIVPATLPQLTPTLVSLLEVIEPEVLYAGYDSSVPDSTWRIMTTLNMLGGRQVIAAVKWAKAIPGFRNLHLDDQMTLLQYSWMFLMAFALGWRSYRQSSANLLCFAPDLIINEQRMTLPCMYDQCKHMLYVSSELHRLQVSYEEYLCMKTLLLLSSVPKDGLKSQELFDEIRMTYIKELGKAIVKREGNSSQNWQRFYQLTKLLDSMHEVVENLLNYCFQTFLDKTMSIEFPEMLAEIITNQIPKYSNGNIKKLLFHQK
The target is the same in experiment [3]. The experiment in a line: GR-EFC Redistribution (AID 451; calls by dose curve; further: potency means the concentration at half of the fitted maximal effect). Conditions: CHO-K1 GR-EFC translocation, beta-gal luminescence, 2 h. In short, it runs like this: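 CHO-K1 cells stably expressing nuclear-localized β-gal enzyme acceptor and GR fused C-terminally to the enzyme donor fragment; ligand-driven nuclear translocation restores β-gal by complementation. Compounds titrated up to 46 uM final, 2 h at 37 °C; luminescence read.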

Experiment [4] addresses Cytochrome P450 3A4 (Homo sapiens) (UniProt P08684). The experiment in a line: qHTS Assay for Activators of Cytochrome P450 3A4 (AID 885). Further: nearly all actives have a fitted effect of over 65% in size. In short, it runs like this:
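Human CYP3A4 dealkylates Luciferin-PPXE to luciferin, which luciferase detection converts to light. Substrate was at its KM (25uM), buffer 200mM KPO4, reaction 60 min at RT.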
(In general: In qHTS, concentration-response curves come from the screen itself.)

Experiment [5] concerns the target Ubiquitin carboxyl-terminal hydrolase 1 (Homo sapiens) (UniProt O94782). In words: Inhibitors of USP1/UAF1: Pilot qHTS (AID 504865).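 Further: rhodamine fluorescence freed from ubiquitin-rhodamine substrate followed over time; top concentration of the series differs between compounds; on the % scale 0 is the no-effect control and ±100 the full control effect; nearly all actives have a fitted effect of over 35% in size.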 In short, it runs like this:
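Deubiquitinase activity followed as kinetic rhodamine fluorescence release from 150 nM Ub-Rho. 1 nM USP1/UAF1 with compound, after 15 min room-temperature preincubation, in HEPES pH 7.8 buffer containing TCEP, EDTA, BSA and Tween-20.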

Experiment [6] addresses DNA dC->dU-editing enzyme APOBEC-3G (Homo sapiens) (UniProt Q9HC16). In words: qHTS for inhibitors of Vif-A3G interactions: Validation (AID 588379). Further: 0% is about no effect. The method, boiled down:
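Yellow fluorescence (Ex 488, Em 500-530) of Vif-coexpressing HeLa A3G-eYFP cells, scanned by Acumen cytometer, reports blocked A3G degradation. Cells plated at 700/well overnight at 37 deg C before compound addition, then a further overnight compound incubation at 37 deg C.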

In experiment [7] the test system is Zika virus NS2B-NS3 protease. The experiment in a line: Primary screen GU AMC qHTS for Zika virus inhibitors (AID 1347154).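 Further: 0% = no-inhibitor control and -100% = no-enzyme control; nearly all actives have a fitted effect of over 70% in size.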 The method, boiled down:
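Unlinked Zika NS2B hydrophilic domain/NS3 protease domain noncovalent complex (25 nM final) in 10 mM Tris-HCl pH 8.0, 0.01% Tween 20, with AMC peptide substrate. Fluorescence (ex 340, em 450 nm) change over 15 min, room temperature; percent inhibition fitted to 4-parameter Hill equation.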

Experiment [8] in a line: Primary qHTS for small molecule stabilizers of the endoplasmic reticulum resident proteome: Secreted ER Calcium Modulated Protein (SERCaMP) assay (AID 1508630). Further: on the % scale 0 is the no-effect control and ±100 the full control effect. In short, it runs like this:
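The SH-SY5Y reporter protocol was run at 3 concentrations up to 38.3 uM (primary) or 11 concentrations (follow-up): 16 h compound, 100 nM thapsigargin for 4 h, then extracellular luciferase luminescence.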

Experiment [9] addresses Cytochrome P450 3A4 (Homo sapiens) (UniProt P08684). In words: qHTS Assay for Inhibitors and Substrates of Cytochrome P450 3A4 (AID 884). Further: nearly all actives have a fitted effect of over 50% in size. Further: potency means the concentration at half of the fitted maximal effect. The method, boiled down:
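Luminescent readout of luciferin produced by CYP3A4 (20 nM) dealkylation of Luciferin-PPXE, 25 uM (its KM). NADPH-driven reaction ran 60 min at RT after 10 min compound preincubation; data scaled to 57 uM ketoconazole as 100% inhibition.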

For experiment [10], the target named is Mitogen-activated protein kinase 10 (Mus musculus) (UniProt Q61831). In words: JNK3 AlphaScreen Assay (AID 530; active means well fitted curve in either direction with a large enough effect, not every such curve was filed as active;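 further: kinase came from lysate of stimulated human HepG2 cells; signal reports phosphorylation of biotinylated GST-cJun 1-79 at Ser73 with 10 µM ATP; on the % scale 0 is the no-effect control and ±100 the full control effect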). In short, it runs like this:
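Biotinylated GST-cJun(1-79) served as substrate for JNK3 in HepG2 lysates stimulated with IL-1beta and TNF-alpha. ATP was 10 uM final, pH 7.6. Ser73 phosphorylation was quantified by AlphaScreen (680 nm excitation).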
In general terms: Alpha assays give light when donor and acceptor beads are brought close together.

The target in experiment [11] is 3',5'-cyclic-AMP phosphodiesterase 4B (Homo sapiens) (UniProt Q07343). The experiment in a line: qHTS Assay for Inhibitors of PDE-IV (AID 607; active means well fitted activation curve with a large enough effect in the main read-out, with a control signal flat, not every such curve was filed as active; further: % of control where 0% means no effect). In short, it runs like this: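 HEK293 ACTOne cells with CNG channel (1000/well), endogenous PDE4; membrane potential dye, compounds up to 22.9 uM final. Fluorescence Ex 535/Em 590; RO 20-1724 (100 uM final) as reference.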
Chain of 3',5'-cyclic-AMP phosphodiesterase 4B (Homo sapiens) (Q07343 whole entry, looked up): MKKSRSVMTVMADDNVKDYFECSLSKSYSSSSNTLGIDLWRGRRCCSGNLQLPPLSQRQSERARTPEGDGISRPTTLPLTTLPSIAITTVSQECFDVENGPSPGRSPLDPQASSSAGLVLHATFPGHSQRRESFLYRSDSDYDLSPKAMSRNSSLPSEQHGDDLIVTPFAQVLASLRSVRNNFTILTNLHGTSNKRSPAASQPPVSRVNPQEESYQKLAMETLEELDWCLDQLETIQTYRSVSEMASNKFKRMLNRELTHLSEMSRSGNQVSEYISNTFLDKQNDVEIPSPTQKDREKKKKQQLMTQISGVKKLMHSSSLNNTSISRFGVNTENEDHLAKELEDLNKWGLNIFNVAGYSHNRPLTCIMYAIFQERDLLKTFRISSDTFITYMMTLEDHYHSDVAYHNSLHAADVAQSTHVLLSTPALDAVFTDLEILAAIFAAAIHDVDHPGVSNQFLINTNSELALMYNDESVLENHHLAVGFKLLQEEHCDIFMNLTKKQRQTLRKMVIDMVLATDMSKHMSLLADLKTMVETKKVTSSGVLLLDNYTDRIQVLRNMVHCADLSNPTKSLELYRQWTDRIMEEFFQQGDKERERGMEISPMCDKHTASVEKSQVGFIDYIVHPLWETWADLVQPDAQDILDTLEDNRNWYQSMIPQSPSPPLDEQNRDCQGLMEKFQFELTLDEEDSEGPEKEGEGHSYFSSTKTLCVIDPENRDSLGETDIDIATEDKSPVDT

Experiment [12] concerns the target Cytochrome P450 2D6 (Homo sapiens) (UniProt P10635). In words: qHTS Assay for Inhibitors and Substrates of Cytochrome P450 2D6 (AID 891). Further: nearly all actives have a fitted effect of over 60% in size. Further: potency means the concentration at half of the fitted maximal effect. The method, boiled down:
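Luminescent read-out of luciferin formed by 5 nM human CYP2D6 demethylating 30 uM Luciferin-ME EGE (Km level) over 60 min at room temperature after NADPH regeneration addition. Data normalized to full inhibition by 1.43 uM quinidine.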

Experiment [13] can be described thus: AP1 Signaling Pathway (AID 357; active means well fitted curve in either direction with a large enough effect, not every such curve was filed as active; further: on the % scale 0 is the no-effect control and ±100 the full control effect). In short, it runs like this: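 Titration-series screen for positive or negative modulators of EC50 EGF-induced signaling in ME-180 cells carrying an AP-1-driven beta-lactamase reporter. After 5 hours at 37 degrees Celsius, CCF4 460nm/530nm emission ratio gave %Activity; AC50 values derived.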
Experiment [14] is described as follows: NFAT Signaling Pathway (AID 444; active means well fitted curve in either direction with a large enough effect, not every such curve was filed as active;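 further: carbachol stimulus at about its EC50 of 1 µM final; on the % scale 0 is the no-effect control and ±100 the full control effect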). The conditions noted are these: Jurkat NFAT-bla M1, carbachol, beta-lactamase ratio, 5 h. In short, it runs like this: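 Jurkat cells carrying an NFAT-driven β-lactamase reporter and co-transfected muscarinic M1 receptor were treated with compound plus carbachol (1 uM final, an EC50 level) for 5 h at 37 °C. CCF4 loading followed for 1 h at RT; 460/530 nm ratio gave %activity.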

Experiment [15] in a line: Stat Signaling Pathway (AID 446; active means well fitted curve in either direction with a large enough effect, not every such curve was filed as active). The method, boiled down: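 Normalization used AC90 stimulation (300 pM IL-6) and AC90 inhibition (125 nM pan-JAK inhibitor at 40 pM IL-6). The underlying signal is SIE-driven beta-lactamase in ME-180 cells after 5 h IL-6 exposure with compound.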
The target of experiment [16] is Guanine nucleotide-binding protein G(i) subunit alpha-1 (Homo sapiens) (UniProt P63096). In words: qHTS Assay for Inhibitors of RGS12 GoLoco Motif Activity (Green Fluorophore) (AID 879).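 Further: 0% = labeled peptide with Gαi1 and full inhibition = labeled peptide alone without protein; negative values mean loss of peptide binding seen as reduced polarization.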 In short, it runs like this:
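A drop in FITC polarization marked displacement of the FITC-tagged RGS12 GoLoco peptide (10 nM) from Gαi1 (50 nM). Compounds were incubated 10 min at room temperature in Tris pH 7.5 buffer containing 150 mM NaCl, 0.1 mM GDP and 0.05% NP40; unlabeled peptide titration served as control.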

The target of experiment [17] is Pyruvate kinase (Leishmania mexicana) (UniProt Q27686). In words: qHTS Validation Assay for Inhibitors of Leishmania Mexicana Pyruvate Kinase (AID 945).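 Further: 0% = DMSO only neutral control wells.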 In short, it runs like this: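 LmPYK E451W 0.2 nM; 0.5 mM PEP, 0.1 mM ADP, 7 mM MgCl2, 50 mM KCl, imidazole pH 7.2, 0.01% Tween 20, 0.05% BSA; 1 h RT; PKLight luminescence; DMSO-normalized.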
Experiment [18] deals with Alpha-galactosidase (Coffea arabica) (UniProt Q42656). The experiment in a line: Counterscreen for Glucocerebrosidase Inhibitors: qHTS Assay for Coffee Bean alpha-Galactosidase at pH 4.5 (AID 957).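 Further: plate controls were enzyme alone for no effect and no enzyme for full effect.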 In short, it runs like this: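 Quantitative HTS of compounds (0.7 nM to 77 uM) against coffee bean alpha-galactosidase at pH 4.5, measuring 4-methylumbelliferone fluorescence released from 80 uM substrate.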

For experiment [19], the target named is Alpha-galactosidase A (Homo sapiens) (UniProt P06280). The experiment in a line: Counterscreen for Glucocerebrosidase Inhibitors: qHTS Assay for Human alpha-Galactosidase at pH 4.5 (AID 992). Further: 0% is about no effect. The method, boiled down: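 Steps: enzyme (2 nM final), then compound across 0.7 nM to 77 uM, then 80 uM fluorogenic galactopyranoside substrate; incubate 20 min at room temperature; quench at pH 10; measure fluorescence at 365/440 nm.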
Chain of Alpha-galactosidase A (Homo sapiens) (P06280 whole entry, looked up): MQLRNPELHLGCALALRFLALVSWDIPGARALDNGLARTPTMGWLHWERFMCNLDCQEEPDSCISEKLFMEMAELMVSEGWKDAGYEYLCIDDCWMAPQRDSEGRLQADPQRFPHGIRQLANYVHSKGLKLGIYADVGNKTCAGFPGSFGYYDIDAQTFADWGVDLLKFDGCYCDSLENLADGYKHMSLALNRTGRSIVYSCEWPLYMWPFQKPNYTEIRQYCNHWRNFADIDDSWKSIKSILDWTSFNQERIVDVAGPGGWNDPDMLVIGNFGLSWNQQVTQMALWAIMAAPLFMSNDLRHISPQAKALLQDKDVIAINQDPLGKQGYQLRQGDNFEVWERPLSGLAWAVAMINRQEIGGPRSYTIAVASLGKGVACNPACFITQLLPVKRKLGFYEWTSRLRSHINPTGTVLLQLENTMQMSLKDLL
Background: A counterscreen serves to expose hits that act by an unwanted route or on another target.

Experiment [20] in a line: qHTS Assay for Lipid Storage Modulators (AID 1519; calls by dose curve). Conditions: Drosophila S3 cells, BODIPY lipid droplet/cell ratio, laser cytometry, cells loaded with oleic acid. The method, boiled down:
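Cells seeded at 5,000 per well were treated with compounds over a concentration series and loaded with oleic acid (400 uM, as added). Lipid droplet fluorescence (488 nm excitation, 500-530 nm channel) was read by laser-scanning cytometry and normalized to 20 uM Triacsin C.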

Chain of Ubiquitin carboxyl-terminal hydrolase 1 (Homo sapiens) (O94782 whole entry, looked up): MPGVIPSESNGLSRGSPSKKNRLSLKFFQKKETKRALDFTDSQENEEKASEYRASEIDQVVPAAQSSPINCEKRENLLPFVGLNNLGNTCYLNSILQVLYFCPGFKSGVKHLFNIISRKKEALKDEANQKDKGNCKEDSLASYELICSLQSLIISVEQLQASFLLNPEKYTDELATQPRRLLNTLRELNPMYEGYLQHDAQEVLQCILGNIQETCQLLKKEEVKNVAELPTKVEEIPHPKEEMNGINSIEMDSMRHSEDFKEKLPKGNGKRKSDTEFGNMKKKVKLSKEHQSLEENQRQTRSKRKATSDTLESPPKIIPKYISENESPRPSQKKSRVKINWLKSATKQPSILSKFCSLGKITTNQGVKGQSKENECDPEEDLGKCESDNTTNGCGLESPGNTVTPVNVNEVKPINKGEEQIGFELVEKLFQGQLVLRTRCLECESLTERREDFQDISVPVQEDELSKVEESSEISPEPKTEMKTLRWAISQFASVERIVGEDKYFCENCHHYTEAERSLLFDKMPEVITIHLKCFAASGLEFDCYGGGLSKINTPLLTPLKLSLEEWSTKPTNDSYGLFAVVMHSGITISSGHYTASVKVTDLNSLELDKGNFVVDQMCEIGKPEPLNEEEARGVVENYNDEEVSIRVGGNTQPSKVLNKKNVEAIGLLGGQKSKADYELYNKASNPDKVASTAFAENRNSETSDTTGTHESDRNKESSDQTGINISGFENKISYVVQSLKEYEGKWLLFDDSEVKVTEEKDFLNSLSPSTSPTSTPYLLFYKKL
Chain of Cytochrome P450 1A2 (Homo sapiens) (P05177 whole entry, looked up): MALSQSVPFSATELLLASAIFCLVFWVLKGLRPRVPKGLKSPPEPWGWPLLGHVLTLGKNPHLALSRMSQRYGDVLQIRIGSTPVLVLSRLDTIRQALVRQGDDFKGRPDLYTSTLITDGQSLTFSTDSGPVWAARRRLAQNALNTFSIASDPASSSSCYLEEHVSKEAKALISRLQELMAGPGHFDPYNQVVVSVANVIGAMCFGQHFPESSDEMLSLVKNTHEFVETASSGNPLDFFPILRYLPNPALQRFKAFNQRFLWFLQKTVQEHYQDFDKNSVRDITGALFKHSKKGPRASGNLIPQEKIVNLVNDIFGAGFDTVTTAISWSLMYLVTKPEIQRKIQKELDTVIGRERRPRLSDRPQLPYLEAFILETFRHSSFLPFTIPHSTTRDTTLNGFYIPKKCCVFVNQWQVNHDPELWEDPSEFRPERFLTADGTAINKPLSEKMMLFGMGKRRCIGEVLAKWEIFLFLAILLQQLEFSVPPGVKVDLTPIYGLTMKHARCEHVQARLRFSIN
Chain of DNA dC->dU-editing enzyme APOBEC-3G (Homo sapiens) (Q9HC16 whole entry, looked up): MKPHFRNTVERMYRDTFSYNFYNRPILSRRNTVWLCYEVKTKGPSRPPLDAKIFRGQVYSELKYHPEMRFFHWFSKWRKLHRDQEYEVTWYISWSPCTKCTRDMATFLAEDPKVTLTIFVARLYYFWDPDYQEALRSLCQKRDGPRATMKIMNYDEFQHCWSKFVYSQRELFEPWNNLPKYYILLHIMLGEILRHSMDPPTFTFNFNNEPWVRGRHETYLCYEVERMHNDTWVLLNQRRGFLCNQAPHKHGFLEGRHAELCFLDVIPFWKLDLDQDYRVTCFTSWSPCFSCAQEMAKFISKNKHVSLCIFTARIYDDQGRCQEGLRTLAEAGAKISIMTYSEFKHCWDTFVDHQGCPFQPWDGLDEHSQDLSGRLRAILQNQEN
Chain of Cytochrome P450 3A4 (Homo sapiens) (P08684 whole entry, looked up): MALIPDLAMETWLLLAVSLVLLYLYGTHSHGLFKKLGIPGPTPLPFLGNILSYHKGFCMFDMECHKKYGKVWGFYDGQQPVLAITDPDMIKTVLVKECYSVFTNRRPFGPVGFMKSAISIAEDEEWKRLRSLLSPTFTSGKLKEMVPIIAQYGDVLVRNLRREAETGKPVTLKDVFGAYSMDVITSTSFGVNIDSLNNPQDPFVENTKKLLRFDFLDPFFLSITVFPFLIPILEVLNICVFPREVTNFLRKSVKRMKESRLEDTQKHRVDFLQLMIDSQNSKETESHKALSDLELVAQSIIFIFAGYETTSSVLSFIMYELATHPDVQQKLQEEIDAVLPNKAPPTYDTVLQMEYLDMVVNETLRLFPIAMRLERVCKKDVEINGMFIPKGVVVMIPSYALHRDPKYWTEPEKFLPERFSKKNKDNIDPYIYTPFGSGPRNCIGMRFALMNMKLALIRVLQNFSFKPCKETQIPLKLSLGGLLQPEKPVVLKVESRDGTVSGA
Chain of Cytochrome P450 2D6 (Homo sapiens) (P10635 whole entry, looked up): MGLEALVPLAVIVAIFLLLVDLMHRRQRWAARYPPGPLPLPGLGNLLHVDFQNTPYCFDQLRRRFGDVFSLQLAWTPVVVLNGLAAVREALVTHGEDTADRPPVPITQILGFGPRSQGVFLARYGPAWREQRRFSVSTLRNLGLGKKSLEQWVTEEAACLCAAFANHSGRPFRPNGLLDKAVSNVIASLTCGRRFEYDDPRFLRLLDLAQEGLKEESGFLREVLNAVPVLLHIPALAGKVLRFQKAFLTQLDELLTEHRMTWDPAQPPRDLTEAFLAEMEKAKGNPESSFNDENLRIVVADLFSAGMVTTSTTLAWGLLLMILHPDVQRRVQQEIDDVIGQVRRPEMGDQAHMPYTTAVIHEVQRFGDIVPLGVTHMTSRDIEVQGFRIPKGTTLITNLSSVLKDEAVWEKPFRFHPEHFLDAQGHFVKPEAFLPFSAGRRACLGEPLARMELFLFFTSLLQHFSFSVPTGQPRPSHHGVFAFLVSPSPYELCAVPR
Chain of Guanine nucleotide-binding protein G(i) subunit alpha-1 (Homo sapiens) (P63096 whole entry, looked up): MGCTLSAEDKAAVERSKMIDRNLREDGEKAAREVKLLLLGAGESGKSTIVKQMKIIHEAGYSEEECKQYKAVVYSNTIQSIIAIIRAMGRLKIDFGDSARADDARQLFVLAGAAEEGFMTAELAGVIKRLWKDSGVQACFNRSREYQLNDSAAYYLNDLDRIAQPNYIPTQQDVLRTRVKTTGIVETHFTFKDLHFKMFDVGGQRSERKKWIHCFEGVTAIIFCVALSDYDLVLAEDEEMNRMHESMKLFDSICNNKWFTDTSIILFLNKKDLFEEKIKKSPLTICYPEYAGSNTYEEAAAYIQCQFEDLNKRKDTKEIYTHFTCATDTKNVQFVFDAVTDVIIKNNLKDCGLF

For `O=C1/C(=C\c2ccccc2)C[C@@]2(O)[C@H]3Cc4ccc(O)c5c4[C@@]2(CCN3CC2CC2)[C@@H]1O5`, the figures for the Potency in experiment [1], in [2] and in [3] were 31.6 µM (active), > 46 µM (inactive) and > 46 µM (inactive), respectively. The Potency entry in experiment [4], in [5], in experiment [6], in experiment [7] and in experiment [8] was “inactive” throughout.

Take `NC(=NCCc1ccc(I)cc1)SCCCc1cnc[nH]1`: the Potency in [2] is > 46 µM (inactive); in [3], > 46 µM (inactive); in experiment [9], 0.794 µM (active). Also, the Potency entry in experiment [4], in [5], in experiment [6], in [7] and in experiment [8] was “inactive” in each case.

As to `CCC[C@@H]1CC2=CC(=O)CC[C@]2(C)[C@@H]2CC[C@@]3(C)[C@H](CC[C@]3(O)CCC(=O)O)[C@H]12`, the Potency in experiment [2] and in experiment [3] was > 46 µM (inactive) in each case. Besides, the call in experiment [10] was inactive. For the same molecule, the Potency entry in experiment [11], in experiment [5], in experiment [6], in [7] and in experiment [8] was “inactive” throughout.

Consider `CCCCCCCCCOc1ccc2[nH]cc(CCN)c2c1`, for which the figures for the Potency in experiment [1] and in experiment [3] were 0.0398 µM (active) and > 46 µM (inactive), respectively. In addition, the Potency result in [11], in experiment [4], in experiment [6], in [7] and in experiment [8] was “inactive” each time.

With `CCN1C[C@]2(COC)[C@H](O)C[C@H](OC)[C@]34C1C([C@H](OC)[C@H]23)[C@]1(OC(C)=O)C2[C@@H](OC(=O)c3ccccc3)C(O)(C[C@H]24)[C@@H](OC)[C@@H]1O`, the Potency entry in experiment [5], in experiment [7] and in [8] was “inactive” each time.

`c1ccc([C@H]2CNCc3ccccc32)cc1`: the Potency result in experiment [1], in experiment [4], in experiment [6], in experiment [7] and in [8] was “inactive” throughout. Besides, the values for the Potency in experiment [3] and in experiment [12] were > 46 µM (inactive) and 5.01 µM (active), respectively. Also, in experiment [10], the call was inactive.

For the molecule `Cc1ccc2cc3c(ccc4ccccc43)c3c2c1CC3`, the Potency result in experiment [7] and in [8] was “inactive” throughout.

`COC1=CC(=O)OC(/C=C/c2ccccc2)C1` (centres undefined): the molecule was classed as inactive in [13] and in experiment [15]. Moreover, the activity change, negative = inhibition in experiment [14] (at 17.2 µM (top of the series)) was -0.501% (inactive). The Potency in [2] was > 20.6 µM (inactive). The Potency result in experiment [7] and in experiment [8] was “inactive” each time.

Turning to `C/C(O)=C(/C#N)C(=O)Nc1cc(Br)ccc1Br`, the result in [13], in experiment [15], in [16], in [17], in experiment [18] and in [19] was inactive. For the same molecule, in [14] (at 38 µM (top of the series)), the activity change, negative = inhibition was 6.53% (inactive). Moreover, the Potency in experiment [2] and in [3] was > 46 µM (inactive) in each case. Besides, the Potency result in [11], in experiment [4], in experiment [12], in [6], in [7] and in [8] was “inactive” in each case.

Regarding `CCCCC1(C2CCCC2)Cc2cc(OCCCC(=O)O)c(Cl)c(Cl)c2C1=O` (centres undefined), the Potency entry in [9], in experiment [7] and in experiment [8] was “inactive” each time.

As for `O[C@H]1CCCC[C@H]1N1CCC(c2ccccc2)CC1`, the result in experiment [13], in [15] and in [10] was inactive. The Potency in experiment [3] was > 20.6 µM (inactive) and > 46 µM (inactive). The Potency result in experiment [11], in [6] and in experiment [7] was “inactive” in each case. Further, the activity change, negative = inhibition in experiment [20] (at 25.7 µM (top of the series)) is 0.444% (inactive); in [20] (at 57.5 µM (top of the series)) it was 0.117% (inactive). For the same molecule, the max response in experiment [20] (measured here: cell count channel max response) was -12.1% and 1.1%; in [20] (measured here: lipid channel max response), -11.1% and -2.26%.

In the case of `O=C1Nc2cc(Cl)c(Cl)cc2N2CCNC[C@H]12`, the Potency in [3] was > 46 µM (inactive). Further, the outcome in experiment [10] was inactive. The Potency entry in experiment [6], in experiment [7] and in [8] was “inactive” each time.
